From PubChem BioAssay
Rows were chosen to be rich in hits. Some 1.4% of all compounds tested hit in one or more screens of this group.
RAD52 inh: RAD52 DNA annealing inhibitors, primary screen, biochemical, FRET, single point, set 2; DNA repair protein RAD52 homolog (Homo sapiens), P43351; recombinant RAD52 DNA annealing, FRET fluorescence; inhibition, % at 18.7 µM; 360,000 compounds, 0.46% hits; AID 651710, 2012;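 active = every replicate showing at least 50% inhibition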
PGC1a acetyl inh: inhibitors of PGC1a acetylation signal, primary screen, cell-based, U2OS, AlphaScreen, inhibitor mode. 350,000 compounds, 0.17% hits. AlphaScreen anti-acetyl-lysine; with virally co-expressed GCN5 acetyltransferase. inhibition, % at 15.6 µM;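 active = every replicate shows inhibition of at least 40%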;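 also: 0% = neutral control wells and 100% = positive control wells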
MLL AF4-AF9 inh: inhibitors of AF4 peptide binding to AF9, primary screen, biochemical, AlphaScreen, biotin-AF4 peptide, FLAG-AF9, single point. Protein AF-9 (Homo sapiens), P42568. inhibition, % at 10 µM. 350,000 compounds, 0.47% hits. AID 651704, 2012;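 active = every replicate reaching a set inhibition limit, whatever the replicate mean, cut at about 25% in these data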;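 also: 0% = plate neutral control median and 100% = total signal loss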
GSIS activator: GLuc luminescence reporter in INS-1E cells, primary screen for activators of glucose-dependent secretion of insulin. INS-1E GLuc reporter insulin secretion, 2-3 h. activation, % at 16.6 µM. 370,000 compounds, 0.61% hits. AID 743287, 2014;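 active = lowest replicate activation of at least 40%, so every replicate reaches that level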;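 also: 0% = median of neutral control wells and 100% = median of IBMX positive control wells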
ERAP1 inh: human ERAP1 aminopeptidase inhibitors, primary screen, biochemical, single point, plate reader; inhibition, % at 10.7 µM; recombinant ERAP1, Leu-AMC fluorescence, 60 min; Endoplasmic reticulum aminopeptidase 1 (Homo sapiens), Q9NZ08; 340,000 compounds, 0.15% hits;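 active = mean replicate inhibition of at least 30%, or all replicates individually reaching that 30% level; inactive = mean below 30% and not every replicate reaching it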;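 also: 0% = neutral control wells and 100% = L-leucinethiol positive control wells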
Target sequence (Q9NZ08 whole entry, looked up): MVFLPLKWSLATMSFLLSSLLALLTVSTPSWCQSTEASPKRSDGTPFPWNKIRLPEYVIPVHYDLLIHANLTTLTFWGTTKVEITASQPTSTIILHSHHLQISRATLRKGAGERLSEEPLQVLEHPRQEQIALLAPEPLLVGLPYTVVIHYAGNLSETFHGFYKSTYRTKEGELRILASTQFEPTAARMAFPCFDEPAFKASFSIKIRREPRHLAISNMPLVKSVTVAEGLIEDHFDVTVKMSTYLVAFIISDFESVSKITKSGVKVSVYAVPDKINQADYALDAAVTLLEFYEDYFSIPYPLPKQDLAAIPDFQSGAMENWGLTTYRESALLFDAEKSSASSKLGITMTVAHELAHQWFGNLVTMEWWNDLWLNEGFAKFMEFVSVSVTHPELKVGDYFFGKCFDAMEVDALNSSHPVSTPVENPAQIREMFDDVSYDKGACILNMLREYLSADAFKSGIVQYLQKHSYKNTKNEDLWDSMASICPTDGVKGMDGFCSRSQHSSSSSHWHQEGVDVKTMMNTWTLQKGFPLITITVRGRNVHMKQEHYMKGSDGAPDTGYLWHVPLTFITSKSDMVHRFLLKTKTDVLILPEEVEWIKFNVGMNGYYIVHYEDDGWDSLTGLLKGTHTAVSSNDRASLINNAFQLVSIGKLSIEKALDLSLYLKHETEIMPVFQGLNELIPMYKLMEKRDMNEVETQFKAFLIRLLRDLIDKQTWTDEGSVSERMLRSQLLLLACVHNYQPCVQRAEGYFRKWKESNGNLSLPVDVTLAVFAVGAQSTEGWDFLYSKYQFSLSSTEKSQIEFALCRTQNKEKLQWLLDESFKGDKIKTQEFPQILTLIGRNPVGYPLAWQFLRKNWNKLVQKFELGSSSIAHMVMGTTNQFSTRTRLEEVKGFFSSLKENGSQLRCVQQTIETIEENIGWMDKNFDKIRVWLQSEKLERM
RAD54 inh: inhibitors of human RAD54 branch migration, primary screen, biochemical, fluorescence, single point; DNA repair and recombination protein RAD54-like (Homo sapiens), Q92698; RAD54 Holliday junction branch migration, FAM/BHQ fluorescence; inhibition, % at 10.4 µM; 360,000 compounds, 0.14% hits;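 active = mean normalized replicate activity at least 40 and at least half of replicates scoring 40 or more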;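 also: 0% = median of neutral control wells and 100% = median of positive control wells; inhibitors cause a drop in the FAM fluorescence signal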
* hit, by the source's call.

What do the screens show for `CN(CCc1ccccc1)C(=O)c1ccc(NC(=O)Cc2ccc(NC(=O)C3CCN(C(=O)C4CC4)CC3)cc2)cc1`?
RAD52 inh: -2.5; MLL AF4-AF9 inh: inconclusive; GSIS activator: 1.4; ERAP1 inh: -4.3; RAD54 inh: 5.3

Results for CC1CCc2c(sc(NC(=O)Cn3cnc([N+](=O)[O-])n3)c2C(N)=O)C1 (stereo not drawn) ?
RAD52 inh: -17.0; MLL AF4-AF9 inh: -1.1; GSIS activator: 10.5; ERAP1 inh: 2.3; RAD54 inh: 1.8

Results for CCn1c(COc2ccc(C)cc2)nnc1SCC(=O)NNC(=O)c1ccc(OC)cc1 ?
PGC1a acetyl inh: 7.9; GSIS activator: -1.8; RAD54 inh: 0.5

How did CC(=O)Nc1ccc(S(=O)(=O)NC2=C(N3CCN(Cc4ccccc4)CC3)C(=O)c3ccccc3C2=O)cc1 do in these assays?
RAD52 inh: 1.8; PGC1a acetyl inh: -14.8; MLL AF4-AF9 inh: 40.6*; GSIS activator: -4.7; ERAP1 inh: 1.1; RAD54 inh: -7.3

What do the screens show for `CC(=O)N1[C@@H]2Cn3c(ccc(-c4ccc(F)cc4)c3=O)[C@H]1[C@@H](C(=O)N(C)C)[C@@H]2CO`?
RAD52 inh: -15.0; MLL AF4-AF9 inh: -1.7; GSIS activator: 1.8; ERAP1 inh: -1.6; RAD54 inh: 0.3

What do the screens show for `Cc1ccccc1NC(=O)c1ccc(OCc2c(C)noc2C)cc1`?
RAD52 inh: -6.4; PGC1a acetyl inh: 39.0; MLL AF4-AF9 inh: -1.9; GSIS activator: 27.8; ERAP1 inh: 2.4; RAD54 inh: 0.1

How did COCCn1c(=N)c(C(=O)NCc2ccco2)cc2c(=O)n3cc(C)ccc3nc21 do in these assays?
RAD52 inh: -15.5; MLL AF4-AF9 inh: -3.8; GSIS activator: -2.4; ERAP1 inh: 65.9*; RAD54 inh: 13.4

How did CCOC(=O)N1CCN(S(=O)(=O)c2ccc(C(=O)N(CCCN(C)C)c3nc4c(C)c(C)ccc4s3)cc2)CC1 do in these assays?
RAD52 inh: 32.9; PGC1a acetyl inh: -17.8; MLL AF4-AF9 inh: 26.0*; GSIS activator: -43.6; ERAP1 inh: -0.4; RAD54 inh: 17.3

Results for COc1ccc(C(=O)Nc2ccc3c(c2)OC[C@@H](C)NC[C@H](C)[C@@H](OC)CN(C)C3=O)cc1 ?
RAD52 inh: 1.3; PGC1a acetyl inh: 4.6; MLL AF4-AF9 inh: -1.6; GSIS activator: 1.4; ERAP1 inh: -2.8; RAD54 inh: -1.5

Results for CC1(C)Cc2c(c(N3CCOCC3)nc3sc4c(NCCN)ncnc4c23)CO1 ?
RAD52 inh: 0.1; PGC1a acetyl inh: -15.8; MLL AF4-AF9 inh: 6.4; GSIS activator: 52.2*; ERAP1 inh: 2.3

What do the screens show for `COC(=O)c1cccc(-n2sc3ccccc3c2=O)c1`?
RAD52 inh: -9.5; PGC1a acetyl inh: -1.6; MLL AF4-AF9 inh: -21.5; ERAP1 inh: 86.4*; RAD54 inh: 1.2

What do the screens show for `COc1ccc(CSc2nc(C)cc(C)c2C#N)cc1`?
RAD52 inh: -9.7; PGC1a acetyl inh: -7.1; MLL AF4-AF9 inh: 25.2*; GSIS activator: 10.2; RAD54 inh: 3.8

Results for COc1ccc(C(=O)N/N=C/c2c(C)[nH]c(=O)[nH]c2=O)cc1 ?
RAD52 inh: -29.2; PGC1a acetyl inh: 1.7; MLL AF4-AF9 inh: 1.7; GSIS activator: 0.9; ERAP1 inh: -5.4; RAD54 inh: 1.3

How did O=C(NCCn1cc(CN2C(=O)COC[C@H]2c2ccccc2)nn1)Nc1ccccc1 do in these assays?
RAD52 inh: 0.1; PGC1a acetyl inh: 1.4; MLL AF4-AF9 inh: -3.8; ERAP1 inh: 0.4

How did COc1ccc(-c2ccc3c(c2)[C@@H]2[C@@H](CCN2C(=O)NC2CCCCC2)[C@@H](CO)N3C)cc1 do in these assays?
RAD52 inh: 10.6; PGC1a acetyl inh: 2.1; MLL AF4-AF9 inh: 7.1; GSIS activator: -45.0; ERAP1 inh: 0.3; RAD54 inh: 12.8

How did COc1cccc(CN2[C@H](CO)[C@@H](c3ccccc3)C23CN(Cc2ccccc2)C3)c1 do in these assays?
GSIS activator: -0.4

How did Cc1ccc(C(=O)NC(=S)Nc2ccc(-c3cc4ccccc4oc3=O)cc2)c(C)c1 do in these assays?
PGC1a acetyl inh: -5.2; RAD54 inh: -2.4

Results for CC(=NNC(=S)N1CCN(c2ccccn2)CC1)c1ccccn1 ?
RAD52 inh: 20.8; PGC1a acetyl inh: -6.6; MLL AF4-AF9 inh: 13.6; ERAP1 inh: -2.4

How did COC(=O)COc1c(/C=C\c2nc(O)c([N+](=O)[O-])c(=O)[nH]2)cccc1OC do in these assays?
RAD52 inh: -10.2; PGC1a acetyl inh: 55.0*; MLL AF4-AF9 inh: -0.1; GSIS activator: 6.1; ERAP1 inh: -2.2; RAD54 inh: -9.2

Results for NNC(=O)c1ccc2[nH]c3c(c2c1)CCCC3 ?
RAD52 inh: -0.8; PGC1a acetyl inh: -3.1; MLL AF4-AF9 inh: -2.1; GSIS activator: -1.9; ERAP1 inh: -0.6

What do the screens show for `NC(=O)C1CCN(c2cc(Cl)nc(N)n2)CC1`?
RAD52 inh: -6.5; PGC1a acetyl inh: -5.2; MLL AF4-AF9 inh: 3.0; GSIS activator: 16.5; ERAP1 inh: 1.2

How did Cc1nc(NCc2ccc3c(c2)OCO3)c2nnn(Cc3ccccc3)c2n1 do in these assays?
PGC1a acetyl inh: 7.4; GSIS activator: 50.1*; RAD54 inh: -4.7

Results for O=C(Cc1ccncc1)NCC[C@H]1CC[C@@H](NC(=O)C2CCCC2)[C@H](CO)O1 ?
RAD52 inh: -1.3; PGC1a acetyl inh: -1.7; MLL AF4-AF9 inh: 0.9; GSIS activator: 11.8; ERAP1 inh: -0.2; RAD54 inh: 7.7

Results for Cc1ccc(-n2sc3cc(F)ccc3c2=O)c(C)c1 ?
RAD52 inh: -9.6; MLL AF4-AF9 inh: -11.3; GSIS activator: 206.8*; RAD54 inh: 3.2

Results for CC1(C(=O)NS(=O)(=O)c2ccc(Cl)cc2)CCN1C(=O)C1(c2ccccc2)CCCC1 (stereo not drawn) ?
RAD52 inh: -7.4; MLL AF4-AF9 inh: -2.0; ERAP1 inh: 2.7; RAD54 inh: -5.0

Results for O=C1C(NS(=O)(=O)c2ccc(Br)cc2)=C(N2CCCCC2)C(=O)c2ccccc21 ?
RAD52 inh: -5.2; MLL AF4-AF9 inh: 38.0*; GSIS activator: 26.0; ERAP1 inh: 3.2; RAD54 inh: -1.8

Results for O=C(c1ccccc1)c1ccc2ccccc2n1 ?
PGC1a acetyl inh: 5.1; GSIS activator: 50.3*; RAD54 inh: 8.1

How did Cc1ccccc1-n1nc2c(c1NC(=O)c1cc3ccccc3oc1=O)CS(=O)(=O)C2 do in these assays?
GSIS activator: 53.8*

How did O=C(NCc1ccccc1Cl)NCc1ccccc1Cl do in these assays?
RAD52 inh: -6.3; MLL AF4-AF9 inh: 31.8*; GSIS activator: 1.1; ERAP1 inh: -0.9
